PubChem BioAssay (NCATS)
A number with no mark means an inactive call. Inconclusive results are not listed. Where a call stands in place of a potency, no number is given. Calls of active or inactive are those of the source. Unless noted, the call rests on the fitted dose curve; in most records, active means well fitted curve in the direction sought with a large enough effect; inconclusive means small, poorly fitted or top-dose-only effect, or another doubt; inactive means no such curve, though single readings can be large; an effect the other way counts as inactive or inconclusive.

Assays:
[1] = Cell Viability - Mesenchymal (AID 546);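 further: cells exposed to compound for 40 hours before reading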
Method in brief: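 AC50 values reflect the drop in intracellular ATP in a human kidney mesenchymal line derived from normal glomeruli. Treatment lasts 40 hr at 37 °C in complete medium, and the signal comes from CellTiter-Glo luminescence.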

[2] = Cellular Toxicity (caspase-3) HepG2 (AID 654);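 further: cells exposed to compound for 16 hours before reading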
Method in brief: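 Cells plated 5 hr at 37 °C, compound added, incubated 16 hr at 37 °C. Caspase-Glo 3/7 reagent followed, 20 min at room temperature, then luminescence read. Activation scored as signal increase; AC50 from Hill fit.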

[3] = Cellular Toxicity (caspase-3) Jurkat (AID 655);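 further: cells exposed to compound for 16 h at 37 °C before reading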; further: potency means the concentration at half of the fitted maximal effect
Method in brief: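 Luminescent Caspase-Glo 3/7 read-out (20 min, room temperature) after 16 h compound treatment at 37 C of 5000 Jurkat cells per well. AC50 derived by Hill-equation fitting, scaled between DMSO basal and 100 uM tamoxifen stimulation.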

[4] = Cellular Toxicity (caspase-3) SHSY5Y (AID 657); further: potency means the concentration at half of the fitted maximal effect
Method in brief: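 Luminescent Caspase-Glo 3/7 read-out, 1 hr room temperature, follows 16 hours of compound treatment of SH-SY5Y cells at 37 °C. Normalization: DMSO basal, 10 uM staurosporine as 100%; AC50 values from Hill-equation concentration-response fits.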

[5] = Cellular Toxicity (caspase-3) BJ (AID 658); details: Potency: caspase-3 activation
Method in brief: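 Readout: Caspase-Glo 3/7 luminescence increase in BJ cells after 16 hr treatment at 37 °C. Staurosporine and tamoxifen served as positive controls; AC50 values came from Hill modelling of data normalized to DMSO and 10 uM staurosporine.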

[6] = Cellular Toxicity (caspase-3) MRC-5 (AID 659)
Method in brief: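 Concentration-dependent caspase 3/7 activation is measured in human normal lung fibroblasts (MRC-5) following 16-hour treatment. AC50 values come from standard Hill-equation modeling of luminescence normalized to DMSO and 10 uM staurosporine.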

[7] = Cellular Toxicity (caspase-3) Mesangial (AID 660);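 further: combined caspase 3 and 7 activity read by Caspase-Glo luminescence; cells exposed to compound for 16 h before the caspase read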
Method in brief: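 Mesangial cells, 1000/well, 5 h settle at 37 °C; compound 16 h, 37 °C; Caspase-Glo 3/7 reagent 20 min RT; luminescence. Norm.: DMSO = 0%, tamoxifen 100 uM = 100%. AC50, Hill fit.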

[8] = Cellular Toxicity (caspase-3) H-4-II-E (AID 663);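 further: cells exposed to compound for 16 hr before readout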
Method in brief: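 Apoptosis induction is scored as increased luminescence from caspase 3/7 substrate cleavage in rat hepatoma H-4-II-E cells exposed to compound for 16 hr. Activity is scaled between DMSO and 100 uM tamoxifen.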

[9] = Cellular Toxicity (caspase-3) Hek293 (AID 664); details: HEK293 caspase-3 activation, DMSO = 0%, 100 µM tamoxifen = 100%; at 92.2 µM (top of the series);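 further: cells exposed to compound for 16 h at 37 °C before readout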
Method in brief: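 Cells plated, 5 hr at 37 °C; compounds added; 16 hr at 37 °C; Caspase-Glo 3/7 reagent, 20 min RT; luminescence read. Activation expressed relative to DMSO and 100 uM tamoxifen, AC50 by Hill model.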

[10] = Cellular Toxicity (caspase-3) NIH 3T3 (AID 666);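 further: caspase signal read after 16 h compound exposure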
Method in brief: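 Luminescence from aminoluciferin released by caspase-3/7 cleavage of a peptide substrate served as read-out. Mouse fibroblast NIH 3T3 cells were exposed to compounds over a concentration range for 16 hours, and AC50 values came from standard Hill modelling.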

[11] = Cellular Toxicity (caspase-3) Renal Proximal Tubule (AID 667);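 further: cells exposed to compound for 16 hours at 37 °C before detection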
Method in brief: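 Caspase 3/7 activation measured by luminescent aminoluciferin release in primary rat proximal tubule cells after 16 hr compound exposure at 37 °C. AC50 from Hill-fitted concentration-response, scaled between DMSO and 10 uM staurosporine.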

[12] = target: Cytochrome P450 3A4 (Homo sapiens) (UniProt P08684); experiment: qHTS Assay for Inhibitors and Substrates of Cytochrome P450 3A4 (AID 884); further: nearly all actives have a fitted effect of over 50% in size; further: potency means the concentration at half of the fitted maximal effect
Sequence of Cytochrome P450 3A4 (Homo sapiens) (P08684 whole entry, looked up): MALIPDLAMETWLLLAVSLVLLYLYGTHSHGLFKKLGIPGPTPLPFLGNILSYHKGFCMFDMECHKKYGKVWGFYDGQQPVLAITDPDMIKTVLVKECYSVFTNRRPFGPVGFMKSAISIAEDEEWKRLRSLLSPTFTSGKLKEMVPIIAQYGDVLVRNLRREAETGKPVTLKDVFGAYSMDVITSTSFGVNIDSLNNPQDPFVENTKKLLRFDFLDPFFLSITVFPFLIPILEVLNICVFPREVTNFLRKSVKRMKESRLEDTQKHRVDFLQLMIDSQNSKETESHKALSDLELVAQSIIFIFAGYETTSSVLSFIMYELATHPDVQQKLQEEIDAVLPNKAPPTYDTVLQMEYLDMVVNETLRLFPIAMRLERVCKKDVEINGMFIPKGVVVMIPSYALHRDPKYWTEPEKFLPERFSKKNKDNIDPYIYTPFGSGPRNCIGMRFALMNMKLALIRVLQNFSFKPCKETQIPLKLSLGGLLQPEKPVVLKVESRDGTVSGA
Method in brief: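 20 nM human CYP3A4 with 25 uM Luciferin-PPXE (at KM) in 200 mM KPO4, preincubated 10 min with compound; NADPH regeneration started a 60 min RT reaction. Luciferin detected by luminescence, normalized to 57 uM ketoconazole as full inhibition.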

[13] = target: 3',5'-cyclic-AMP phosphodiesterase 4B (Homo sapiens) (UniProt Q07343); experiment: qHTS Assay for Inhibitors of PDE-IV (AID 607; active means well fitted activation curve with a large enough effect in the main read-out, with a control signal flat, not every such curve was filed as active)
Sequence of 3',5'-cyclic-AMP phosphodiesterase 4B (Homo sapiens) (Q07343 whole entry, looked up): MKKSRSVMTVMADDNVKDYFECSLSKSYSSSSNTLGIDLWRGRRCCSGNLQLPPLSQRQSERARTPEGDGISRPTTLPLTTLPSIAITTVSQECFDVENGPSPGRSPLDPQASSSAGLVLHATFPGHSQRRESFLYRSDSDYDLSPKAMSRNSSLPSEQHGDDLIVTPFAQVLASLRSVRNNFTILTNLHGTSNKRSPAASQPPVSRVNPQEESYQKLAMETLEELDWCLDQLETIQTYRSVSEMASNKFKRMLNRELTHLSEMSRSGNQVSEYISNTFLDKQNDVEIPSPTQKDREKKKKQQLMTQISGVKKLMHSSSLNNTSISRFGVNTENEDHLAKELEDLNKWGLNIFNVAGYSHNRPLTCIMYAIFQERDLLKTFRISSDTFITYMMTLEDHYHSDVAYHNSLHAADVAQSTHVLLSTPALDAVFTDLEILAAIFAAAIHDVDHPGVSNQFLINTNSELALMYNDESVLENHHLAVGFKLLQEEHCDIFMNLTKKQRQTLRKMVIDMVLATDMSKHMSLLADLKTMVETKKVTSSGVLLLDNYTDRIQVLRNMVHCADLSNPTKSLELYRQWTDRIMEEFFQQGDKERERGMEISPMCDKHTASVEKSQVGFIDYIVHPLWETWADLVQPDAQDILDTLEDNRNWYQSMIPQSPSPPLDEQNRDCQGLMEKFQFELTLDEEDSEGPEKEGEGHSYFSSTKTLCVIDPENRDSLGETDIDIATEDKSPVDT
Method in brief: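 Cell-based read-out of cAMP via a modified cyclic nucleotide-gated channel and membrane potential dye (535/590 nm) in HEK293 cells expressing PDE4 endogenously. Compounds tested up to 22.9 uM final; 100 uM RO 20-1724 reference.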

[14] = target: Cytochrome P450 2D6 (Homo sapiens) (UniProt P10635); experiment: qHTS Assay for Inhibitors and Substrates of Cytochrome P450 2D6 (AID 891); further: potency means the concentration at half of the fitted maximal effect; nearly all actives have a fitted effect of over 60% in size
Sequence of Cytochrome P450 2D6 (Homo sapiens) (P10635 whole entry, looked up): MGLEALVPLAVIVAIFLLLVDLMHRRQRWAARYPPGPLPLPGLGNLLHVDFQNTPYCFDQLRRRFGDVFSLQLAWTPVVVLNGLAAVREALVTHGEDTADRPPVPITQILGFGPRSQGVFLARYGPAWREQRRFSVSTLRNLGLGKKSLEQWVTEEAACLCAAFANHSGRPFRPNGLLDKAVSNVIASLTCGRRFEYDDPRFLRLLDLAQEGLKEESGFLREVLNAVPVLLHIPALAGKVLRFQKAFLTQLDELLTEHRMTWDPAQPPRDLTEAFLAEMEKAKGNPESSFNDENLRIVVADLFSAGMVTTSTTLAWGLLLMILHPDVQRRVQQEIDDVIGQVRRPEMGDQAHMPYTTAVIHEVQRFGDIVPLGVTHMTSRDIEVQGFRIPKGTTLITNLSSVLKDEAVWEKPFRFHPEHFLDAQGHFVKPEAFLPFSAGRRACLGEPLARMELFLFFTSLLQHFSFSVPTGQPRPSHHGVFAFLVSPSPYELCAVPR
Method in brief: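 Human CYP2D6 (5 nM) with 30 uM Luciferin-ME EGE (at Km) in 100 mM KPO4, compound preincubated 10 min, then NADPH regeneration system for 60 min at room temperature. Luciferin read by luminescence; normalized to 1.43 uM quinidine.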

[15] = Confirmation and Secondary Assay for Modulators of Hemoglobin Beta Chain Splicing at IVS2 654 locus (AID 910);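 further: HeLa cells stably carrying EGFP split by mutant beta-globin IVS2-654 intron; per-well total GFP intensity by laser scanning cytometry after 2-day treatment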;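 further: potency means the concentration at half of the fitted maximal effect; potency of activators that raise GFP signal by restoring correct splicing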
Method in brief: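 Readout: per-well total peak green fluorescence (488 nm ex, 500–520 nm em) from objects 5–250 µm, reflecting correct splicing of an EGFP-654 reporter. Compounds were applied for 2 days at 37 °C to overnight-plated HeLa EGFP-654 cells; controls were DMSO and 500 nM IVS2-654 PNA.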

[16] = target: Cytochrome P450 2C9 (Homo sapiens) (UniProt P11712); experiment: qHTS Assay for Inhibitors and Substrates of Cytochrome P450 2C9 (AID 883); further: potency means the concentration at half of the fitted maximal effect; nearly all actives have a fitted effect of over 60% in size
Sequence of Cytochrome P450 2C9 (Homo sapiens) (P11712 whole entry, looked up): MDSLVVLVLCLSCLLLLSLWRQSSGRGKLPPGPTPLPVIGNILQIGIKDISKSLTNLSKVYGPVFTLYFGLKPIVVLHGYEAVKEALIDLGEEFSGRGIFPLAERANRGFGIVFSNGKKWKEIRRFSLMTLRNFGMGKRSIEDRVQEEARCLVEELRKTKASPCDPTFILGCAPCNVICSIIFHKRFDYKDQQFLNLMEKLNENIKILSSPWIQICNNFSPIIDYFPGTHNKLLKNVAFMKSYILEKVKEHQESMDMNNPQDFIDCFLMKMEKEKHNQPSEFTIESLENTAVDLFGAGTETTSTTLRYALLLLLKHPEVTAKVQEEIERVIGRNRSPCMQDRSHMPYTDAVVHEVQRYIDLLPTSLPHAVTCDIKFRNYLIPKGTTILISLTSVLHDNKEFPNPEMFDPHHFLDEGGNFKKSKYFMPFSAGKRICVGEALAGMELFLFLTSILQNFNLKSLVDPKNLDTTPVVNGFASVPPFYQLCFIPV
Method in brief: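 Turnover of Luciferin-H (100uM, KM) by 10nM human CYP2C9 was measured over 60 min at 37C with NADPH regeneration; inhibitors and some substrates reduce luminescence. Data normalized to sulphaphenazole 57uM.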

[17] = target: Cytochrome P450 3A4 (Homo sapiens) (UniProt P08684); experiment: qHTS Assay for Activators of Cytochrome P450 3A4 (AID 885); further: nearly all actives have a fitted effect of over 65% in size
Method in brief: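 Signal was normalized against complete inhibition by 57 uM ketoconazole. The reaction used 20nM CYP3A4 with 25uM Luciferin-PPXE, 10-min compound preincubation and a 60-min NADPH-supported step at RT.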

[18] = target: Cytochrome P450 2C19 (Homo sapiens) (UniProt P33261); experiment: qHTS Assay for Inhibitors and Substrates of Cytochrome P450 2C19 (AID 899); details: recombinant CYP2C19, luciferin-H EGE luminescence; further: potency means the concentration at half of the fitted maximal effect; nearly all actives have a fitted effect of over 60% in size
Sequence of Cytochrome P450 2C19 (Homo sapiens) (P33261 whole entry, looked up): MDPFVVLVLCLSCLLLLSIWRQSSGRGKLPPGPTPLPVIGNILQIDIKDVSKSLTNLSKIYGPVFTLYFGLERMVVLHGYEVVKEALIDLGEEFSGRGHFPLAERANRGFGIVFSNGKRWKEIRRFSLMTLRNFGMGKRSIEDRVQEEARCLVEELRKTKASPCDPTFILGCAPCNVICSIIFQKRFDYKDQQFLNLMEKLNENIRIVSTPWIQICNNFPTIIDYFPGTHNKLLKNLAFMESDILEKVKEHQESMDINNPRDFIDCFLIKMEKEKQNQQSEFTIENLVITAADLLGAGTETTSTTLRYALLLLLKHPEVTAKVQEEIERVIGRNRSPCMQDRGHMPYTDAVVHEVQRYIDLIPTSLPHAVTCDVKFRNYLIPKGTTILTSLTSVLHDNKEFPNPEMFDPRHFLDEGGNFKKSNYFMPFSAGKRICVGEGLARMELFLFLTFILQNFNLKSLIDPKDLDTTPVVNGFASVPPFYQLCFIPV
Method in brief: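 Reactions contain 5nM enzyme, 10uM Luciferin-H EGE (KM) and 50mM KPO4; compound preincubates 10 min at 37C, NADPH regeneration starts turnover for 60 min. Luminescence after detection reagent gives activity.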

C[C@H]1O[C@@H](O[C@H]2[C@@H](O)C[C@H](O[C@H]3[C@@H](O)C[C@H](O[C@H]4CC[C@@]5(C)[C@H](CC[C@@H]6[C@@H]5C[C@@H](O)[C@]5(C)[C@@H](C7=CC(=O)OC7)CC[C@]65O)C4)O[C@@H]3C)O[C@@H]2C)C[C@H](O)[C@@H]1O
outcome [1]: inactive
outcome [2]: inactive
Potency [3]: 0.0126 µM (active)
Potency [4]: inactive
Potency [5]: inactive
outcome [6]: inactive
outcome [7]: inactive
outcome [8]: inactive
caspase-3 activation [9]: -3.59%
outcome [10]: inactive
outcome [11]: inactive
Potency [12]: inactive

CC1=CCC2CC1C2(C)C (stereo unspecified)
outcome [1]: inactive
outcome [2]: inactive
Potency [3]: inactive
Potency [4]: inactive
Potency [5]: inactive
outcome [6]: inactive
outcome [7]: inactive
caspase-3 activation [9]: 0.916%
outcome [10]: inactive
outcome [11]: inactive
Potency [12]: inactive

O=c1n(CC2CO2)c(=O)n(CC2CO2)c(=O)n1CC1CO1 (stereo unspecified)
outcome [2]: inactive
Potency [4]: 12.6 µM (active)
Potency [5]: inactive
outcome [6]: inactive
outcome [7]: inactive
outcome [8]: inactive
caspase-3 activation [9]: 3.19%
outcome [10]: inactive
outcome [11]: inactive
Potency [12]: inactive

CCCOc1cc(N)ccc1C(=O)OCCN(CC)CC
outcome [13]: inactive
Potency [14]: 2 µM (active)

Oc1cccc(O)c1O
outcome [2]: inactive
Potency [3]: inactive
Potency [4]: inactive
Potency [5]: inactive
outcome [6]: inactive
outcome [7]: inactive
outcome [8]: inactive
caspase-3 activation [9]: 1.35%
outcome [10]: inactive
outcome [11]: inactive
Potency [12]: inactive

C=CC(C)(O)CC/C=C(\C)CCC=C(C)C (stereo unspecified)
Potency [12]: inactive
Potency [15]: inactive

Cc1cc(-c2ccc(N=Nc3ccc4c(S(=O)(=O)O)cc(S(=O)(=O)O)c(N)c4c3O)c(C)c2)ccc1N=Nc1ccc2c(S(=O)(=O)O)cc(S(=O)(=O)O)c(N)c2c1O
Potency [16]: 7.94 µM (active)
Potency [12]: 15.8 µM (active)
Potency [17]: inactive
Potency [14]: 15.8 µM (active)
Potency [18]: 0.199 µM (active)

CC1CCCC(C)N1NC(=O)c1ccc(Cl)c(S(N)(=O)=O)c1 (stereo unspecified)
Potency [12]: inactive
Potency [15]: inactive

O=C(CCCCCCCCCCCCC1CCCC1)Nc1ccc(S(=O)(=O)c2ccc(NC(=O)CCCCCCCCCCCCC3CCCC3)cc2)cc1
Potency [17]: inactive
Potency [15]: inactive

O=C1c2ccccc2C(=O)c2c1ccc(O)c2O
Potency [17]: inactive
Potency [15]: inactive

Nc1ccc(N=Nc2ccccc2)c(N)n1
outcome [13]: inactive
outcome [2]: inactive
Potency [3]: inactive
Potency [4]: inactive
Potency [5]: inactive
outcome [6]: inactive
outcome [7]: inactive
outcome [8]: inactive
caspase-3 activation [9]: -7.28%
outcome [11]: inactive
Potency [17]: inactive
Potency [15]: 15.8 µM (active)
